Measured values as given in PubChem BioAssay.
Values without a mark were called inactive.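 The calls were made as follows: active = fluorescence slope higher than the sample average by over 3 SD (cut at about -0.22 in these data, passing the limit was not always enough); inactive = the rest.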

Biological target: Voltage-gated potassium channel subunit beta-2 (Rattus norvegicus) (UniProt P62483)
Assay: inhibitors of rat Kvbeta2 reductase activity – biochemical, NADPH fluorescence, primary screen (AID 622);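 also: slope of raw intensity against log time taken from 70 to 1610 s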
Conditions: recombinant KvBeta, 4-cyanobenzaldehyde reduction, at 10 µM, active compounds read high

Chain of Voltage-gated potassium channel subunit beta-2 (Rattus norvegicus) (P62483 whole entry, looked up): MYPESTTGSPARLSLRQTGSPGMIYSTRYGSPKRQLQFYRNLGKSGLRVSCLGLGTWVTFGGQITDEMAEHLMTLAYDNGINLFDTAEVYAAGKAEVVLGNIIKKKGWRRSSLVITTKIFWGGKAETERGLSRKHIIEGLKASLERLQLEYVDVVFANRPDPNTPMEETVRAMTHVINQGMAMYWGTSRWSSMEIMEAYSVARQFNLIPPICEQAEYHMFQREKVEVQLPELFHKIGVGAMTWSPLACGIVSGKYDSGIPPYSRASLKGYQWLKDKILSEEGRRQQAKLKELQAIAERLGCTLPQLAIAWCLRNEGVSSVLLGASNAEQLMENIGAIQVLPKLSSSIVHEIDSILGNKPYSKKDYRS

SMILES	fluorescence slope
CCOC(=O)Cn1c(SC)nc2sc3c(c2c1=O)CC(C)(C)OC3	-0.459
Cc1cc(C)nc(CC(N)=O)n1	-0.508
Cc1nnc2n(-c3ccccc3)c(=O)c3c4c(sc3n12)CC(C)CC4 (stereo unspecified)	-0.396
COc1cc(C(=O)OCCN2CCCCC2)ccc1O	-0.493
N#Cc1c(NC(=O)CCC(=O)O)sc2c1CCCC2	-0.388
CCCCc1ccc(NC(=O)CSC2=C(C#N)C(c3ccco3)C3=C(CCCC3=O)N2)cc1 (stereo unspecified)	-0.44
COC(=O)c1ccc(CSc2ncnc3c2sc2nc(N4CCOCC4)c4c(c23)CCCC4)o1	-0.237
Cc1ccnc(N2CCN(c3cc(C)c(C#N)c4nc5ccccc5n34)CC2)c1	-0.408
Cc1nc(Nc2ncc3c(n2)CC(C)(C)CC3=O)nc2ccccc12	-0.376
COCc1[nH]nc2c1C(c1ccccc1OC)C(C#N)=C(N)O2 (stereo unspecified)	-0.488
CC(=O)N1CCN(c2nc(CC(C)C)c3c(c2C#N)CCC3)CC1	-0.477
CCOCCN(C(=O)COC)c1cccc(OC)c1	-0.321
N/C(=N\c1nc2ccccc2o1)NC(=O)c1ccccc1NC(=O)c1ccccc1	-0.361
Cc1ccc(C(C)C)c(OCCNc2nc3c(c(=O)n(C)c(=O)n3C)n2C)c1	-0.422
Cc1nc(SCC(N)=O)[nH]c(=O)c1Cc1ccc(OC(C)C)cc1	-0.331
CCOc1ccc(Cc2nc(N)nc(N)n2)cc1	-0.447
